Assay outcomes (PubChem BioAssay)
IL1B secr inh: inflammasome signaling inhibition, IL-1 beta readout. THP-1 LPS/ATP IL-1B secretion, AlphaLISA, 16 h; active compounds read low. activity change, % at 57.5 µM. actives 4.7% (n = 360,000); in the data active = activity change below about -50%; inconclusive = mostly about -30% to -49%
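Secreted IL-1B measured by AlphaLISA bead assay after 16 h compound exposure of THP-1 cells; compounds (final up to 57.5 uM) added 1 h before LPS (250 ng/mL) and ATP (1.25 mM) stimulation; lower signal means less secretion.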
HT1080 IDH1KD tx: toxicity to HT-1080 IDH1 knockdown cells (counter line) | HT-1080 IDH1 knockdown viability, ATP luminescence, 48 h | Potency, µM (doses to about 46.1 µM), inactives show top-dose activity, negative = toxicity, actives largely listed as cytotoxic | actives 2% (n = 360,000);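 also: potency is read from the fitted curve at half-maximal effect; 0% = DMSO wells and -100% = cell-free medium wells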
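After a 2 h attachment period, IDH1KD HT-1080 cells took pin-transferred compound for 48 h at 37 °C; ATP-based luminescence after 10 min room-temperature reagent incubation reported viability.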
DT40 TDP1 no CPT: qHTS for Inhibitors of human tyrosyl-DNA phosphodiesterase 1 (TDP1): qHTS in cells in absence of CPT; DT40 Tdp1-/- hTDP1 cells, no CPT, ATP luminescence, 48 h; Potency, µM (doses to about 46.2 µM), without a hit: at the top dose activity change, negative = growth inhibition, hits mostly inhibitors; actives 15% (n = 420,000); AID 686978, 2013; also: potency is read from the fitted curve at half-maximal effect; nearly all actives have a fitted effect of over 55% in size
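Stably hTDP1-transfected Tdp1-null chicken DT40 cells were treated with library compounds minus camptothecin and grown for at least 48 hr at 37 °C, after which cellular ATP was quantified by luminescence.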
HT1080-NT tox: kills 2HG-producing HT-1080-NT fibrosarcoma cells. Potency, µM (top dose mostly 46.1 µM), without a hit: at the top dose activity, negative = less viability, hits mostly cytotoxic. actives 1.6% (n = 360,000). HT-1080-NT fibrosarcoma viability, CellTiter-Glo ATP luminescence, 48 h. AID 686970;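 also: NT is the 2HG producing partner of a matched IDH1 knockdown line; potency is read from the fitted curve at half-maximal effect; 0% = DMSO-treated cells and -100% = media-only wells without cells; nearly all actives have a fitted effect of over 55% in size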
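750 cells/well, RPMI + 5% FBS; 2 h settle, compound pin-transfer, 48 h at 37 degrees C. CellTiter-Glo 10 min RT, luminescence. Normalized to DMSO and media-only wells.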
TDP1 cell CPT: growth inhibition of DT40 Tdp1-/-;hTDP1 cells with camptothecin (screen for TDP1 inhibitors) | Potency, µM (doses to about 46.2 µM), without a hit: top-dose activity change, negative = growth inhibition, most hits filed as inhibitors | chicken DT40 Tdp1-/-;hTDP1 cells + 20 nM CPT, ATP luminescence, 48 h | actives 12% (n = 420,000); also: potency is read from the fitted curve at half-maximal effect; nearly all actives have a fitted effect of over 55% in size
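Chicken DT40 Tdp1-/- cells stably complemented with human TDP1 were seeded at 400 cells/well in medium containing 20 nM camptothecin, exposed to pin-transferred compounds, and grown at 37 °C for at least 48 hr. Viability was read as ATP luminescence.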
An asterisk follows results filed as active; ? = inconclusive; · = no result shown. This is a sample that favours compounds with a hit; in the whole collection about 19% have one here. Unless noted, calls follow the shape of the dose curve; as a rule, active = well fitted curve in the direction sought with a large enough effect; inconclusive = small, poorly fitted or top-dose-only effect, or another doubt; inactive = no such curve, though single readings can be large; an effect the other way counts as inactive or inconclusive. Unless noted, % is scaled to controls: 0 for no effect and ±100 for the full control effect.

SMILES	IL1B secr inh	HT1080 IDH1KD tx	DT40 TDP1 no CPT	HT1080-NT tox	TDP1 cell CPT
CCCCCOc1ccc(C(C)(O)C(CN2CCOCC2)c2ccccc2)cc1 (stereo not given)	?	-2%	21µM*	-9%	?
CC(=O)c1ccc(N2CCN(S(=O)(=O)c3cc(-c4cc(C)no4)ccc3C(C)C)CC2)cc1	-13	-17%	?	5%	?
COc1cccc(-c2cc(C(=O)NCc3ccco3)c3ccccc3n2)c1	16	3%	?	2%	12µM*
O=C(CSc1cccc[n+]1[O-])c1ccc(Cl)s1	-8	?	1.3µM*	?	0.73µM*
CC(=O)c1cn(CC(=O)Nc2ccc(C)cc2C)c2ccccc12	6	-16%	5.8µM*	-4%	5.2µM*
CCOc1ccc(N2C(=O)CC(N)C2=O)cc1 (stereo not given)	11	-6%	2.6µM*	1%	1.8µM*
COc1ccc(C(O)c2nc(-c3cccc(C(=O)O)c3)cs2)cc1 (stereo not given)	13	10%	0%	18%	-9%
CCOC(=O)c1c(-c2ccccc2)csc1NC(=O)c1cc2ccccc2oc1=O	-3	4%	16µM*	12%	?
CCOC(=O)c1c(C)c(-c2ccccc2)n(CC(=O)NC2CCCCC2)c1C	·	·	-10%	·	1%
O=C(c1ccco1)N(Cc1ccco1)c1ccc(O)cc1	-106*	-1%	?	0%	-20%
CC1CN(C(=O)c2ccccc2Nc2ccc(SC(F)F)cc2)CC(C)O1 (stereo not given)	0	-11%	-27%	21%	3%
COc1ccc(C(=O)Nc2ccc(Cl)cc2C(=O)NCc2ccco2)cc1OC	-58*	10%	?	4%	?
CCOc1ccc(-c2cc(CCCC(=O)NCCc3ccccc3)no2)cc1	-3	2%	-22%	-1%	-3%
CC1=C(C(=O)OC2CCCC(C)C2)C(c2ccccc2)NC(=O)N1 (stereo not given)	-8	7%	-22%	0%	-19%
CCOc1ccc(S(=O)(=O)NCc2ccccn2)cc1NC(=O)c1ccccc1F	60	?	0.65µM*	0.92µM*	0.65µM*
Nn1c(SCC(=O)Nc2cccc(Br)c2)nnc1C1CC1	-10	5%	-19%	-5%	-2%
Cc1cc(C(=O)N/N=C/c2cc(N=Nc3ccccc3)ccc2O)n[nH]1	65	?	6.5µM*	?	5.8µM*
CCOc1ccc(Cl)cc1-c1cc(C(=O)NCC2CCCCC2)[nH]n1	?	-18%	6.5µM*	0%	4.1µM*
COc1ccc(C2=NS(=O)(=O)N(C)C(C(=O)Nc3cc(C)ccc3O)=C2)cc1OC	-20	1%	5.2µM*	-1%	7.3µM*
CCCn1c(N)c(N(CCOC)C(=O)c2cccc(S(=O)(=O)N3CCCc4ccccc43)c2)c(=O)[nH]c1=O	6	14%	?	12%	?
COc1ccc(-c2noc(-c3csc([C@@H]4O[C@H](CO)[C@H](O)[C@H](O)[C@H]4O)n3)n2)cc1OC	14	21%	14%	17%	-5%
COCCCN1C(=O)C(CC(=O)NCc2ccco2)CC(C(=O)N(C(C)C)C(C)C)=C1C (stereo not given)	19	18%	21%	14%	3%
CC1CCN(CC(=O)Nc2ccccc2C(=O)c2ccccc2)CC1	21	-2%	15µM*	0%	21µM*
O=C(CCN1C(=O)C2C3CCC(C3)C2C1=O)OCC(=O)c1ccc(Cl)cc1 (stereo not given)	15	-1%	17%	-1%	-2%
Cc1ccn2c(=O)cc(COc3cccc(NC(=O)Nc4cccc(Cl)c4C)c3)nc2c1	·	·	23µM*	·	?
